In the supplement of paper PMC10849652:
The full data set covers some 8,800 targets. This sample favours those with a hit. About 0.5% of all pairs of compound and target were hits.

Tests used:
Experiment in all cases: log2 fold change, soluble protein after heating vs DMSO (PISA); higher = thermal stabilisation; K562 lysate, 10 uM; active = over 0.2 and 3.5 SD of the protein, either way, in both replicates (recomputed)
ibrutinib = compound: C=CC(=O)N1CCC[C@@H](n2nc(-c3ccc(Oc4ccccc4)cc3)c3c(N)ncnc32)C1 [ibrutinib]
Procedure, shortened: (§1)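 Following dounce homogenisation of K562 pellets in PBS pH 7.4 with 1 mM MgCl2, crude extract at 1 mg/mL protein was incubated for 30 min with 10 μM compound. Aliquots were then heated for 3 min over 48°C-58°C and pooled, NP-40 was added to 0.5% at 4°C, and soluble protein was recovered as the supernatant at 21,000xg for 90 min. Channel-sum-equalised TMTpro 16plex LC-MS/MS quantified this protein. Each value, from duplicates, is a log-two fold change in thermal stability relative to solvent controls.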

[1] = compound: CC(=O)c1cnc2ccc(-c3cc(Cl)c(O)c(Cl)c3)nc2c1N[C@H]1CC[C@H](CN(C)C)CC1
Procedure, shortened: as §1

ralimetinib = compound: CC(C)(C)Cn1c(N)nc2ccc(-c3[nH]c(C(C)(C)C)nc3-c3ccc(F)cc3)nc21 [ralimetinib]
Procedure, shortened: as §1

[2] = compound: CC(C)(O)CC(=O)NCCn1ccc2ncnc(Nc3ccc(Oc4cccc(C(F)(F)F)c4)c(Cl)c3)c21
Procedure, shortened: as §1

[3] = compound: CC(C)C1=C2N=C(C=C(N2N=C1)NCC3=CC=CC=C3)NCCCCCCN
Procedure, shortened: as §1

[4] = compound: CC1=C(C(CC(=O)N1)C2=CC=C(C=C2)C(F)(F)F)C(=O)NC3=C(C=C4C(=C3)C=NN4)F
Procedure, shortened: as §1

[5] = compound: CC1=C(C2=C(C=C1)C(=O)C3=CC=CC=C3N2CCCN)C
Procedure, shortened: as §1

[6] = compound: CC1=C(C=C(C=C1)NC(=O)C2=CC(=CC=C2)C(C)(C)C#N)NC3=CC4=C(C=C3)N=CN(C4=O)C
Procedure, shortened: as §1

[7] = compound: CC1=C(C=C(C=C1)NC(=O)C2=CC(=CC=C2)N(C)C)NC(=O)C3=CC=C(C=C3)O
Procedure, shortened: as §1

[8] = compound: CC1=CC=C(C=C1)SC2=C3C=C(SC3=CN=C2)C(=O)N
Procedure, shortened: as §1

vemurafenib = compound: CCCS(=O)(=O)Nc1ccc(F)c(C(=O)c2c[nH]c3ncc(-c4ccc(Cl)cc4)cc23)c1F [vemurafenib]
Procedure, shortened: as §1

[9] = compound: CCCS(=O)(=O)Nc1ccc(F)c(C(=O)c2c[nH]c3ncc(Cl)cc23)c1F
Procedure, shortened: as §1

barasertib = compound: CCN(CCCOc1ccc2c(Nc3cc(CC(=O)Nc4cccc(F)c4)[nH]n3)ncnc2c1)CCOP(=O)(O)O [barasertib]
Procedure, shortened: as §1

[10] = compound: CC[C@@H]1C(=O)N(C)c2cnc(Nc3ccc(C(=O)NC4CCN(C)CC4)cc3OC)nc2N1C1CCCC1
Procedure, shortened: as §1

volasertib = compound: CC[C@@H]1C(=O)N(C)c2cnc(Nc3ccc(C(=O)N[C@H]4CC[C@H](N5CCN(CC6CC6)CC5)CC4)cc3OC)nc2N1C(C)C [volasertib]
Procedure, shortened: as §1

[11] = compound: CCn1c(C(=O)N(C2CC2)C2CC2)cc2c3c(ncn3C)c(Nc3cc(C)n(C)n3)nc21
Procedure, shortened: as §1

[12] = compound: CCn1cc(-c2ccnc3[nH]c(-c4cccc(CN(C)C)c4)cc23)c(-c2ccc(NC(=O)N(C)C)cc2)n1
Procedure, shortened: as §1

[13] = compound: CN1CCC(CNc2ccc3ncc(-c4cccc(OC(F)(F)F)c4)n3n2)CC1
Procedure, shortened: as §1

saracatinib = compound: CN1CCN(CCOc2cc(OC3CCOCC3)c3c(Nc4c(Cl)ccc5c4OCO5)ncnc3c2)CC1 [saracatinib]
Procedure, shortened: as §1

sotrastaurin = compound: CN1CCN(c2nc(C3=C(c4c[nH]c5ccccc45)C(=O)NC3=O)c3ccccc3n2)CC1 [sotrastaurin]
Procedure, shortened: as §1

Measured: log2 fold change

PBK (UniProt Q96KB5)
inactive: ibrutinib 0.006 | [1] -0.007 | ralimetinib 0.005 | [2] -0.005 | [3] 0.029 | [4] -0.008 | [5] 0.015 | [6] 0.006 | [7] -0.013 | [8] 0.019 | vemurafenib -0.006 | [9] 0.002 | barasertib -0.009 | [10] -0.069 | volasertib -0.033 | [11] 0.039 | [12] 0.043 | [13] -0.017 | saracatinib -0.018 | sotrastaurin -0.015

PAFAH1B3 (UniProt Q15102)
UniProt Q15102, sequence (Q15102 whole entry, looked up): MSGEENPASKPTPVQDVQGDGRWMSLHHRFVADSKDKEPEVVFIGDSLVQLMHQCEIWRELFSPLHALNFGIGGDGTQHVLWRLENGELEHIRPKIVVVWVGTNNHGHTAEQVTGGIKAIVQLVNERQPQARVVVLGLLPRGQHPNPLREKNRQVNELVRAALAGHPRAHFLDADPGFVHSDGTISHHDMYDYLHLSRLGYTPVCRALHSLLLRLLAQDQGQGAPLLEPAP
inactive: ibrutinib 0.073 | [1] -0.004 | ralimetinib 0.003 | [2] -0.01 | [3] 0.015 | [4] -0.026 | [5] 0.014 | [6] -0.002 | [7] 0.02 | [8] 0.006 | vemurafenib -0.008 | [9] 0.002 | barasertib 0.119 | [10] -0.061 | volasertib -0.067 | [11] 0.031 | [12] -0.04 | [13] -0.021 | saracatinib 0.013 | sotrastaurin -0.009

NOSTRIN (UniProt Q8IVI9)
inactive: ibrutinib 0.025 | [1] -0.009 | ralimetinib 0.012 | [2] -0.041 | [3] -0.125 | [4] -0.032 | [5] -0.039 | [6] -0.019 | [7] 0.088 | [8] 0.012 | vemurafenib 0.091 | [9] 0.024 | barasertib 0.085 | [10] -0.178 | volasertib -0.029 | [11] -0.026 | [12] 0.025 | [13] -0.094 | saracatinib -0.001 | sotrastaurin -0.054

MYOM1 (UniProt P52179)
UniProt P52179, sequence (P52179 whole entry, looked up): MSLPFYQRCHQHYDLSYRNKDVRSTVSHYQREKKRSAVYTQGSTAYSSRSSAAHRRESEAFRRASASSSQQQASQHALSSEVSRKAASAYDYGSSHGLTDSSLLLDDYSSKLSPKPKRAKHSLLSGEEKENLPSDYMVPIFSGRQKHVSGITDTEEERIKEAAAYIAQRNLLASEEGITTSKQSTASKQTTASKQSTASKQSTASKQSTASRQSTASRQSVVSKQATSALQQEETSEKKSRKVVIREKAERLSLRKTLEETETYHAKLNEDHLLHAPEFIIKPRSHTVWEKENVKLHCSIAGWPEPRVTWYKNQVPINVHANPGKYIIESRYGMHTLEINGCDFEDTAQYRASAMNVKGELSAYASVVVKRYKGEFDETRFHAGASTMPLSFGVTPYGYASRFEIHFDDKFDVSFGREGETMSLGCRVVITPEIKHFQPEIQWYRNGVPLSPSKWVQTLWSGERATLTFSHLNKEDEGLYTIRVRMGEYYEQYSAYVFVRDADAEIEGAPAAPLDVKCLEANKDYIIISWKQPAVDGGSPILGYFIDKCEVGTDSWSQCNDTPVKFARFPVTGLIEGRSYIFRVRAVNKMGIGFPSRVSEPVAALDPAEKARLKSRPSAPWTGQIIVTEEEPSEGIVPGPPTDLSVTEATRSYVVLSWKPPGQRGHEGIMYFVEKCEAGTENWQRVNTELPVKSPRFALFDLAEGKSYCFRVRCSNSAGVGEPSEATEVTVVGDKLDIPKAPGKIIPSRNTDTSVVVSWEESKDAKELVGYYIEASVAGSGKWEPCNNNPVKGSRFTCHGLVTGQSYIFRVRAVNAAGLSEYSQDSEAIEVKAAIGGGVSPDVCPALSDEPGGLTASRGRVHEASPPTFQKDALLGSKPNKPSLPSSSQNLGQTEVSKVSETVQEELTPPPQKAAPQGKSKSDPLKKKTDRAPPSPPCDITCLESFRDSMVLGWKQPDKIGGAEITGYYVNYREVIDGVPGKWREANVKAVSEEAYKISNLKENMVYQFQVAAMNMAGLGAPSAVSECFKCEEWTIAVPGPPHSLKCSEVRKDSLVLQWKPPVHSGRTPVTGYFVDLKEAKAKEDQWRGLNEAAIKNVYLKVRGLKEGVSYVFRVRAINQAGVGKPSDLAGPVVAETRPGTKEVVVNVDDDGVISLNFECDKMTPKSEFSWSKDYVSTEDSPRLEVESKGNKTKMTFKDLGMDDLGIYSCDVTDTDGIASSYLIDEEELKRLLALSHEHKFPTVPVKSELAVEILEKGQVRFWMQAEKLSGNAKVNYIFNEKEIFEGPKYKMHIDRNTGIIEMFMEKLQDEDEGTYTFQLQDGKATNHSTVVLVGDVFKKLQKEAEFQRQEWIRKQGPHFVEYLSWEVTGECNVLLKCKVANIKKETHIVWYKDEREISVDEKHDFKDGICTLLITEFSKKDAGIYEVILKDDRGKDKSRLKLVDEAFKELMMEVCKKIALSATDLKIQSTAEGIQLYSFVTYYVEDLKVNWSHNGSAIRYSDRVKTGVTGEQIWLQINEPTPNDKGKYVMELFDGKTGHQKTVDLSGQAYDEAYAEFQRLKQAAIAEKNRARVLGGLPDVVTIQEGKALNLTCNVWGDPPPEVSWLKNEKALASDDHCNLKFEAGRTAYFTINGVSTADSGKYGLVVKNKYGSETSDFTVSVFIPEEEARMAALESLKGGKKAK
inactive: ibrutinib -0.017 | [1] 0.016 | ralimetinib 0.254 | [2] 0.026 | [3] -0.017 | [4] 0.011 | [5] -0.156 | [6] 0.052 | [7] -0.083 | [8] -0.025 | vemurafenib 0.015 | [9] -0.082 | barasertib 0.021 | [10] 0.049 | volasertib 0.123 | [11] -0.356 | [12] -0.185 | [13] 0.088 | saracatinib -0.086 | sotrastaurin -0.163

OSBPL3 isoform 2 (UniProt Q9H4L5)
UniProt Q9H4L5, sequence (Q9H4L5 whole entry, looked up): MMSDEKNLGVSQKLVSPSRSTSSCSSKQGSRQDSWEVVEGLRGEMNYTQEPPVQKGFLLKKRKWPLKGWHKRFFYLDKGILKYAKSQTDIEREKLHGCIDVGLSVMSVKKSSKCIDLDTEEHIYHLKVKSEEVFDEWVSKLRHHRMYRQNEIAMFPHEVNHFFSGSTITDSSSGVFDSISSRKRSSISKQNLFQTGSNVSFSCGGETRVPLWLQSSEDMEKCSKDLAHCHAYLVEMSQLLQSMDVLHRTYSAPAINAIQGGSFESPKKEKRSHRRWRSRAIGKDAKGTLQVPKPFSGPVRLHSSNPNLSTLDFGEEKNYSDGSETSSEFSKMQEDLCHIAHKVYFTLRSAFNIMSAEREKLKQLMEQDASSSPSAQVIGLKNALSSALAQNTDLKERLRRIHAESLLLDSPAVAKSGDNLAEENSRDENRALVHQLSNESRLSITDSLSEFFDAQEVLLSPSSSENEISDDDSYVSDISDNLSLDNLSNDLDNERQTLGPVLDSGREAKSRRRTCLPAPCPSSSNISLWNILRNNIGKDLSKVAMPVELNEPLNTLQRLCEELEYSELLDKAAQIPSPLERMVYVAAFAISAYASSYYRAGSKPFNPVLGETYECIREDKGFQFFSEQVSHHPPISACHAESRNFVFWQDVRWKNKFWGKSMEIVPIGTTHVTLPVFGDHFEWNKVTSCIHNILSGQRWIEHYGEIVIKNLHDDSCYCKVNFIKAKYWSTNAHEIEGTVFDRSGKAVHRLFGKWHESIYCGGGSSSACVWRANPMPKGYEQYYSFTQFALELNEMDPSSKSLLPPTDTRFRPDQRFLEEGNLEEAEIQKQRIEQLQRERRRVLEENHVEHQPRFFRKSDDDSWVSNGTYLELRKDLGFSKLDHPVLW
inactive: ibrutinib 0.031 | [1] -0.007 | ralimetinib 0.019 | [2] 0.004 | [3] -0.033 | [4] 0.018 | [5] 0.02 | [6] 0.015 | [7] 0.057 | [8] -0.016 | vemurafenib 0.018 | [9] 0.01 | barasertib 0.005 | [10] -0.053 | volasertib -0.139 | [11] 0.025 | [12] -0.013 | [13] -0.068 | saracatinib 0.04 | sotrastaurin 0.018

OGFOD2 (UniProt Q6N063)
inactive: ibrutinib 0.002 | [1] 0.023 | ralimetinib -0.012 | [2] -0.018 | [3] -0.125 | [4] -0.023 | [5] 0.025 | [6] -0.04 | [7] -0.029 | [8] -0.023 | vemurafenib 0.024 | [9] 0.173 | barasertib 0.005 | [10] -0.147 | volasertib -0.062 | [11] -0.023 | [12] -0.042 | [13] 0.071 | saracatinib -0.047 | sotrastaurin 0.039

NOC2L (UniProt Q9Y3T9)
inactive: ibrutinib -0.047 | [1] 0.015 | ralimetinib 0.047 | [2] -0.005 | [3] 0.026 | [4] 0.014 | [5] -0.074 | [6] -0.02 | [7] 0.021 | [8] 0.014 | vemurafenib 0.04 | [9] 0.021 | barasertib 0.028 | [10] -0.029 | volasertib -0.035 | [11] 0.006 | [12] -0.079 | [13] -0.016 | saracatinib -0.078 | sotrastaurin 0.05

ORC2 (UniProt Q13416)
UniProt Q13416, sequence (Q13416 whole entry, looked up): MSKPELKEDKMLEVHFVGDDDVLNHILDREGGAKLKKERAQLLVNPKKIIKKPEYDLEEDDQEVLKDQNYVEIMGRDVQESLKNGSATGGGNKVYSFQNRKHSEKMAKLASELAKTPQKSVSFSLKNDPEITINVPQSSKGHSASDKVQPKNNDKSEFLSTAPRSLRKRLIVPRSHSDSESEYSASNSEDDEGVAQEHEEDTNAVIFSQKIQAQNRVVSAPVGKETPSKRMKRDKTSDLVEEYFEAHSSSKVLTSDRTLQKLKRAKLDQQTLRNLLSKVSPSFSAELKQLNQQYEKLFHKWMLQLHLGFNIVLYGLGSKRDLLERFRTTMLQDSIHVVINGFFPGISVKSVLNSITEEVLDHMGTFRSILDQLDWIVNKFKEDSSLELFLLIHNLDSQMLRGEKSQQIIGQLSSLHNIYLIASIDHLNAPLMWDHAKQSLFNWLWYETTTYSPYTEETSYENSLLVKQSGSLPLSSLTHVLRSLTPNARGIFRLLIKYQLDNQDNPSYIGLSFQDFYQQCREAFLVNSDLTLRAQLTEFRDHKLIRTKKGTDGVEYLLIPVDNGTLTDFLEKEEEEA
inactive: ibrutinib 0.012 | [1] -0.011 | ralimetinib 0.044 | [2] 0.032 | [3] -0.014 | [4] 0.016 | [5] -0.089 | [6] -0.005 | [7] -0.014 | [8] 0.021 | vemurafenib 0.048 | [9] 0.007 | barasertib 0.003 | [10] -0.077 | volasertib -0.048 | [11] 0.002 | [12] -0.002 | [13] -0.085 | saracatinib 0.007 | sotrastaurin 0.049

NDUFS1 isoform 2 (UniProt P28331)
inactive: ibrutinib -0.022 | [1] -0.009 | ralimetinib 0.014 | [2] -0.049 | [3] -0.041 | [4] 0.01 | [5] 0.007 | [6] -0.045 | [7] 0.005 | [8] 0.005 | vemurafenib 0.041 | [9] 0.018 | barasertib 0.011 | [10] -0.032 | volasertib -0.001 | [11] 0.016 | [12] -0.006 | [13] -0.027 | saracatinib -0.004 | sotrastaurin 0.054

NCKAP1L (UniProt P55160)
inactive: ibrutinib -0.18 | [1] 0.021 | ralimetinib 0.025 | [2] -0.04 | [3] -0.111 | [4] -0.051 | [5] -0.089 | [6] -0.012 | [7] 0.04 | [8] 0.025 | vemurafenib -0.14 | [9] 0.032 | barasertib 0.131 | [10] -0.068 | volasertib 0.004 | [11] -0.049 | [12] -0.025 | [13] -0.082 | saracatinib -0.083 | sotrastaurin 0.032

NAA38 isoform 2 (UniProt Q9BRA0)
inactive: ibrutinib 0.015 | [1] -0.012 | ralimetinib -0.02 | [2] -0.015 | [3] -0.014 | [4] 0.052 | [5] -0.017 | [6] -0.028 | [7] 0.022 | [8] -0.029 | vemurafenib 0.049 | [9] 0.014 | barasertib 0.09 | [10] -0.012 | volasertib 0.025 | [11] 0.04 | [13] 0.201 | saracatinib 0.042 | sotrastaurin -0.079
active: [12] -0.461

NELFA (UniProt Q9H3P2)
UniProt Q9H3P2, sequence (Q9H3P2 whole entry, looked up): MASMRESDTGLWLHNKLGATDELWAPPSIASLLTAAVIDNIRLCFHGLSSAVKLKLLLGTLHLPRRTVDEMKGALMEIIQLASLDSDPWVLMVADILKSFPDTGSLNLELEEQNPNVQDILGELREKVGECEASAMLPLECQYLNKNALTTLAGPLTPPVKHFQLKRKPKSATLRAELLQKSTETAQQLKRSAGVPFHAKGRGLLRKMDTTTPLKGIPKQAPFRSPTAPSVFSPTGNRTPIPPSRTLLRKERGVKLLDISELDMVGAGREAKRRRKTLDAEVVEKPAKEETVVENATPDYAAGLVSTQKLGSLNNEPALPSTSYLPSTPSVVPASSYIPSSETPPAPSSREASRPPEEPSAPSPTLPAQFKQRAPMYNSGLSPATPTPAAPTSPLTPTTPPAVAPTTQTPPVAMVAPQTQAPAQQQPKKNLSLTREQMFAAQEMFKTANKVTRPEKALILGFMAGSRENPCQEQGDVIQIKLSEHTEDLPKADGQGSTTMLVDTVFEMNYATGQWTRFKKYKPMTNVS
inactive: ibrutinib 0 | [1] 0.001 | ralimetinib -0.038 | [2] 0.003 | [3] -0.012 | [4] 0.008 | [5] 0.008 | [6] -0.022 | [7] -0.04 | [8] -0.024 | vemurafenib 0.015 | [9] 0.02 | barasertib -0.005 | [10] -0.016 | volasertib -0.083 | [11] 0.007 | [12] 0.037 | [13] -0.037 | saracatinib -0.013 | sotrastaurin 0.029

PARG (UniProt Q86W56)
inactive: ibrutinib 0.013 | [1] 0.01 | ralimetinib 0.017 | [2] -0.011 | [3] -0.025 | [4] -0.017 | [5] -0.028 | [6] 0.021 | [7] 0.061 | [8] 0.005 | vemurafenib 0.028 | [9] 0.033 | barasertib 0.008 | [10] -0.027 | volasertib -0.018 | [11] -0.015 | [12] 0.065 | [13] -0.032 | saracatinib 0.006 | sotrastaurin 0.02

PANK1 (UniProt Q8TE04)
UniProt Q8TE04, sequence (Q8TE04 whole entry, looked up): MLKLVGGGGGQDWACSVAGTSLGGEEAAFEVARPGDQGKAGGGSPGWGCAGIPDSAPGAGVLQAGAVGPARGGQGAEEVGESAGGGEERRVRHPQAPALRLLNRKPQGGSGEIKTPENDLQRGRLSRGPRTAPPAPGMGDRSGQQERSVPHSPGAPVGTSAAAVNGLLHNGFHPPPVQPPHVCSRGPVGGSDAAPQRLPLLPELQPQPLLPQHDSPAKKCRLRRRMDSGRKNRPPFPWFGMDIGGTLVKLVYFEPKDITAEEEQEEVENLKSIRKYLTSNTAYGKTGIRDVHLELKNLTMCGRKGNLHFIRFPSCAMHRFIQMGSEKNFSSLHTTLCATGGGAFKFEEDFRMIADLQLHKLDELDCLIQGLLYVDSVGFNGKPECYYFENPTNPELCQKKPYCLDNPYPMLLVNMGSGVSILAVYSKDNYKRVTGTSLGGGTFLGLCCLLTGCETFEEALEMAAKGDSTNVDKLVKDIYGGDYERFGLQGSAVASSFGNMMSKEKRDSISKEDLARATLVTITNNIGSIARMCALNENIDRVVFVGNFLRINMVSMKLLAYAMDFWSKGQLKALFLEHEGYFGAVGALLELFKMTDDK
inactive: ibrutinib -0.031 | [1] -0.007 | ralimetinib 0.04 | [2] -0.003 | [3] -0.079 | [4] 0.045 | [5] -0.068 | [6] -0.035 | [7] -0.025 | [8] 0.064 | vemurafenib 0.086 | [9] 0.036 | barasertib 0.097 | [10] -0.231 | volasertib -0.063 | [11] 0.056 | [12] 0.226 | [13] -0.253 | saracatinib 0 | sotrastaurin 0.052

NUP93 (UniProt Q8N1F7)
inactive: ibrutinib -0.013 | [1] 0.007 | ralimetinib 0.036 | [2] -0.015 | [3] 0 | [4] 0.027 | [5] 0.019 | [6] -0.029 | [7] 0.036 | [8] 0 | vemurafenib -0.001 | [9] 0.014 | barasertib 0.036 | [10] -0.069 | volasertib -0.094 | [11] 0.044 | [12] -0.048 | [13] -0.079 | saracatinib 0.013 | sotrastaurin 0.028

NMT1 (UniProt P30419)
UniProt P30419, sequence (P30419 whole entry, looked up): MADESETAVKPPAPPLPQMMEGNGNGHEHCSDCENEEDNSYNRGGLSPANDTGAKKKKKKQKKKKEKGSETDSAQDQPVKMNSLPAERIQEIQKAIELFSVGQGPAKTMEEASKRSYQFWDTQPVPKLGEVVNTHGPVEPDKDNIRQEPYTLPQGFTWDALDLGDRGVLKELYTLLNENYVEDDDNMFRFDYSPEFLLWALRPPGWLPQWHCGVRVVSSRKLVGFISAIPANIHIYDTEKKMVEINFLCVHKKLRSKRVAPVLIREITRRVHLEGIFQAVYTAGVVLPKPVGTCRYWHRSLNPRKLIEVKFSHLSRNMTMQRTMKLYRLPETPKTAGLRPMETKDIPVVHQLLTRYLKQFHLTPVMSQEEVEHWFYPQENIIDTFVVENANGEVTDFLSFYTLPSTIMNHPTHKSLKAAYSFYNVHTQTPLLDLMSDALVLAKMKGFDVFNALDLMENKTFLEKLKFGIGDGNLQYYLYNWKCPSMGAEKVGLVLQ
inactive: ibrutinib -0.045 | [1] 0.005 | ralimetinib -0.001 | [2] 0.014 | [3] 0.022 | [4] -0.011 | [5] -0.009 | [6] -0.01 | [7] 0.017 | [8] 0.001 | vemurafenib 0.024 | [9] 0.016 | barasertib -0.025 | [10] 0.014 | volasertib -0.002 | [11] 0.01 | [12] -0.04 | [13] 0.001 | saracatinib 0.003 | sotrastaurin 0.025
